Results reported in PubChem BioAssay.
Values without a mark were called inactive. Active and inactive are the calls of the source. Rule as the data show it, unless noted: active = inhibition above about 28%; inactive = the rest.

Tests used:
[1] = target: Nuclear receptor coactivator 3 (Homo sapiens) (UniProt Q9Y6Q9); test: SRC3 coactivator transcriptional activity inhibitors, confirmation, cell-based, luminescence, quadruplicate (AID 588792;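 active = mean inhibition over 43.08%, the solvent-only control mean plus 3 SD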;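 also: 0% = DMSO treated cells and 100% = gossypol at 36 µM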); settings: HEK293 GAL4-SRC3 luciferase reporter, at 3.6 µM, active compounds read high
[2] = system: transactivating tegument protein VP16 (Human herpesvirus 1), Gal4-VP16 luciferase reporter; test: VP16 transactivation inhibitors, counter-screen for SRC3 inhibitor project, cell-based, luminescence, high throughput (AID 588794; in the data active = inhibition above about 30%); settings: mammalian cells, VP16-driven luciferase reporter luminescence; at 3.6 µM; active compounds read high
[3] = target: Nuclear receptor coactivator 1 (Homo sapiens) (UniProt Q15788); test: SRC1 coactivator transcriptional activity inhibitors, confirmation, cell-based, luminescence, quadruplicate (AID 588820;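 active = mean inhibition above 46.68%, the untreated control wells mean plus 3 SD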;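 also: 0% = DMSO wells and 100% = gossypol 36 µM treated wells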); settings: HEK293 GAL4-SRC1 luciferase reporter, at 3.6 µM, active compounds read high
[4] = VP16 transactivation inhibitors, counter-screen for SRC1 inhibitor project, cell-based, luminescence, high throughput (AID 588824; in the data active = inhibition above about 25%); settings: cell-based VP16 transactivation luciferase luminescence; at 3.6 µM; active compounds read high
[5] = StAR promoter reporter inhibitors, counter-screen for LRH-1 inverse agonist project, cell-based, luminescence, high throughput (AID 651611); settings: StAR promoter luciferase reporter counterscreen, at 3.6 µM, active compounds read high
[6] = target: Nuclear receptor subfamily 5 group A member 2 (Homo sapiens) (UniProt O00482); test: LRH-1 (NR5A2) inverse agonists, retest, confirmation, cell-based, luminescence (AID 651613; in the data active = inhibition above about 42%;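 also: HEK293T cells co-transfected with LRH-1 and StAR promoter luciferase reporter; 0% = vehicle wells and 100% = parental cells lacking receptor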); settings: cell-based LRH-1 luciferase reporter, inverse agonism; at 3.6 µM; active compounds read high
[7] = target: Steroidogenic factor 1 (Homo sapiens) (UniProt Q13285); test: SF1 (NR5A1) inverse agonists, counter-screen for LRH-1 inverse agonist project, cell-based, luminescence, high throughput (AID 651614; in the data active = inhibition above about 44%;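 also: cells cotransfected with StAR promoter reporter and SF1 expression vector; 0% = vehicle on cells with receptor and 100% = vehicle on cells lacking receptor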); settings: cell-based SF1 luciferase reporter, at 3.6 µM, active compounds read high
[8] = VP16 transactivation reporter inhibitors, counter-screen for LRH-1 inverse agonist project, cell-based, luminescence, high throughput (AID 651615; in the data active = inhibition above about 33%); settings: Gal4-VP16 luciferase reporter cells, at 3.6 µM, active compounds read high

Sequence of Nuclear receptor coactivator 1 (Homo sapiens) (Q15788 whole entry, looked up, the tested form may be a part): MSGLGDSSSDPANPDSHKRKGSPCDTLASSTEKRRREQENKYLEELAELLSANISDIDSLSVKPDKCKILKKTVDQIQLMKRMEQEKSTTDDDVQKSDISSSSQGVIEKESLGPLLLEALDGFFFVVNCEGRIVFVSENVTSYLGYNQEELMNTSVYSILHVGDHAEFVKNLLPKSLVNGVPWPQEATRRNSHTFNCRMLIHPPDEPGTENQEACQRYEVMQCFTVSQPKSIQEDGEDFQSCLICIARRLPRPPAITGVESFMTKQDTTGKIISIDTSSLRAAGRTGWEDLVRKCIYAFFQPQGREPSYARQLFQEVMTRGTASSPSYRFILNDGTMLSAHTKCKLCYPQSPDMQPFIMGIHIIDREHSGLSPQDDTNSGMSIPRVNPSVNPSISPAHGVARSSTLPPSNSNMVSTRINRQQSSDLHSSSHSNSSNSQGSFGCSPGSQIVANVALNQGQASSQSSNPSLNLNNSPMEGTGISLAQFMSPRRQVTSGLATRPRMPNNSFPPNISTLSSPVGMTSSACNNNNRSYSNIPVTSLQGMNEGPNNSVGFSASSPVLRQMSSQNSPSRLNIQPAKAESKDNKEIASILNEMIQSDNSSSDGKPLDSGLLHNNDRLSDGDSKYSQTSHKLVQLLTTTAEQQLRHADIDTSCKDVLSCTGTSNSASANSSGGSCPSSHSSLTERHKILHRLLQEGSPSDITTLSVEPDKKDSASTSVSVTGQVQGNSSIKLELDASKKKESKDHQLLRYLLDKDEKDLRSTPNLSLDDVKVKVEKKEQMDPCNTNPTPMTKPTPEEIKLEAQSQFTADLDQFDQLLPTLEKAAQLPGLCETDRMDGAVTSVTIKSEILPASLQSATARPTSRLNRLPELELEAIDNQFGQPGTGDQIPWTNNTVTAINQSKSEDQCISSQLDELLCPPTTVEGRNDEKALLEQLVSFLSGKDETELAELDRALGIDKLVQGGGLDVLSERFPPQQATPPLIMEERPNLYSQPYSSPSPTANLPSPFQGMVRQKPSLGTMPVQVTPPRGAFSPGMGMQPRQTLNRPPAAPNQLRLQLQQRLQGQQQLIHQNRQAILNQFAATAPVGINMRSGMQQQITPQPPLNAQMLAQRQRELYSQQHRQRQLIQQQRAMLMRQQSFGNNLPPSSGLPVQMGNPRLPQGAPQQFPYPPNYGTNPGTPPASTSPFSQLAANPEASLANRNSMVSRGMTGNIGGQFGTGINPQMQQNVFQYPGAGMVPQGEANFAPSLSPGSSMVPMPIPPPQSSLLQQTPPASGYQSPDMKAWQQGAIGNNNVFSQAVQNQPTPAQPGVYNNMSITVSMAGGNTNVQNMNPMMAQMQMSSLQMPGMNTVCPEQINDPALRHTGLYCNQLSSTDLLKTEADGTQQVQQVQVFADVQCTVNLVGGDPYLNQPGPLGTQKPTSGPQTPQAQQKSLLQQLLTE
Sequence of Nuclear receptor subfamily 5 group A member 2 (Homo sapiens) (O00482 whole entry, looked up): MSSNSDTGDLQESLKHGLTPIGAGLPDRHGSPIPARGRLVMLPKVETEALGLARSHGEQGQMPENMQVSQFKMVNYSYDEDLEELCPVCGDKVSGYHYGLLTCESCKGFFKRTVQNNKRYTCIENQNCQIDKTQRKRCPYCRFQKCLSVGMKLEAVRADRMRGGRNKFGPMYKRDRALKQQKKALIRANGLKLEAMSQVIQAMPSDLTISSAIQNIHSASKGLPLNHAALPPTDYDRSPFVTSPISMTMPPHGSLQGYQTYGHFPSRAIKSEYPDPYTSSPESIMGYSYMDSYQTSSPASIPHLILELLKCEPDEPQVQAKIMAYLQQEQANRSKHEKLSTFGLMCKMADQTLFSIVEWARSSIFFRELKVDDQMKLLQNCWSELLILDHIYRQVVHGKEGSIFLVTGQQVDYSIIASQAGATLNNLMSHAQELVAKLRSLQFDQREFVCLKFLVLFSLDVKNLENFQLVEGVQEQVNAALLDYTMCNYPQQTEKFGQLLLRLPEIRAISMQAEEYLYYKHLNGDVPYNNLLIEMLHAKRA
Sequence of Nuclear receptor coactivator 3 (Homo sapiens) (Q9Y6Q9 whole entry, looked up, the tested form may be a part): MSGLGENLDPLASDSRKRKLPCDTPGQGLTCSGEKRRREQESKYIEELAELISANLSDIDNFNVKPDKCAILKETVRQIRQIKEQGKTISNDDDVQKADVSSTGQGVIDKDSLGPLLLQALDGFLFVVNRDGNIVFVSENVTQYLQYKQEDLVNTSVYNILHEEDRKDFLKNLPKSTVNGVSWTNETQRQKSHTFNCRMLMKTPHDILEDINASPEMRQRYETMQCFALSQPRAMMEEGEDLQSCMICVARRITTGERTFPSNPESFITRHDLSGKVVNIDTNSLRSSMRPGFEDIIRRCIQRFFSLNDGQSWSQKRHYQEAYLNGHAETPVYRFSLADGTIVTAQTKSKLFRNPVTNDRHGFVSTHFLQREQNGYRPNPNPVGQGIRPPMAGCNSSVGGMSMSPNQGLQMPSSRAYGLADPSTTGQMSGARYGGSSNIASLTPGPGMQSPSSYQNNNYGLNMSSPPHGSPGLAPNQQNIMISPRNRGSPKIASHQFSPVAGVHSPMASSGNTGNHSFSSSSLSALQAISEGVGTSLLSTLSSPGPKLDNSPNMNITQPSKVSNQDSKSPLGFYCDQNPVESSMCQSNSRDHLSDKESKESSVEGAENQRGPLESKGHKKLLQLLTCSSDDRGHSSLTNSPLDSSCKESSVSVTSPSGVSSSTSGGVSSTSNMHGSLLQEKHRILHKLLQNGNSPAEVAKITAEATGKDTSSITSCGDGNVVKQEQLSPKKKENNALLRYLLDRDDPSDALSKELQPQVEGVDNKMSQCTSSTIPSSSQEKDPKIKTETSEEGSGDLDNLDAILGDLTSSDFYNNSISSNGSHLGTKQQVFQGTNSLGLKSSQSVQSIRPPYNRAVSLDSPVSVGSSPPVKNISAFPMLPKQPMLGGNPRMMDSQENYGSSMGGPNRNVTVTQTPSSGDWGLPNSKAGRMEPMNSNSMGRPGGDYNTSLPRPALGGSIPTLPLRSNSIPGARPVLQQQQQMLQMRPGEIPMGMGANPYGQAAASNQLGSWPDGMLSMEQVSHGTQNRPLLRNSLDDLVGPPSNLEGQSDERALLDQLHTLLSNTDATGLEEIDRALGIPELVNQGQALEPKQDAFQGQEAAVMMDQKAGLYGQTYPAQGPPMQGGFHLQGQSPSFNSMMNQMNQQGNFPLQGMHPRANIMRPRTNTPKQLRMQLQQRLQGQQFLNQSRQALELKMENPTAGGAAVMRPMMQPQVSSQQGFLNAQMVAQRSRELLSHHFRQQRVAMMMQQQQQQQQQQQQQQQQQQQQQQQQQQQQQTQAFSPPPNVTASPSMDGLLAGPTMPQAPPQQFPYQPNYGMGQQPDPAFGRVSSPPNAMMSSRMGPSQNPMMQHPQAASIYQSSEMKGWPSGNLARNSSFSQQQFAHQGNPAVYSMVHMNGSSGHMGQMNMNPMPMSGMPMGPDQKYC
Sequence of Steroidogenic factor 1 (Homo sapiens) (Q13285 whole entry, looked up, the tested form may be a part): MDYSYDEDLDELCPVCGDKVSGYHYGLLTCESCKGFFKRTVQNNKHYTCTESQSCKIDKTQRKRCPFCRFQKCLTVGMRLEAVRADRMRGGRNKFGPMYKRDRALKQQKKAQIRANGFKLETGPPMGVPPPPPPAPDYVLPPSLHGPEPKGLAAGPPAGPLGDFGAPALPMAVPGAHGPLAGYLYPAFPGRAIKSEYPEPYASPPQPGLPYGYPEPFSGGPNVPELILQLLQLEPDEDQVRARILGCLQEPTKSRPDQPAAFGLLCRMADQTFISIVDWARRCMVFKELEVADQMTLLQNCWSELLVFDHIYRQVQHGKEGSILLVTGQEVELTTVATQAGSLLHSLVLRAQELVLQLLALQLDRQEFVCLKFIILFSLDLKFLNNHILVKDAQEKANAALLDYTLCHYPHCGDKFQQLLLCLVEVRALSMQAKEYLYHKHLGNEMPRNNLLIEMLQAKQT

Row | SMILES | inhibition [1] | inhibition [2] | inhibition [3] | inhibition [4] | inhibition [5] | inhibition [6] | inhibition [7] | inhibition [8]
1 | NC(=O)c1cccc(-c2cnc(N)c(C(=O)c3cccnc3)n2)c1 | 76.7% (active) | 49.5% (active) | 65.9% (active) | 48.5% (active) | 59.9% (active) | 72.6% (active) | 67.2% (active) | 72.7% (active)
2 | OC[C@H]1O[C@@H](n2cnc3c(NCc4ccco4)ncnc32)[C@H](O)[C@@H]1O | 58% (active) | 44.6% (active) | 42.5% | 51.8% (active) | 55.1% (active) | 52.9% (active) | 51.4% (active) | 61.4% (active)
3 | CCN1/C(=C/c2ccc3cccc(C)c3[n+]2CC)Sc2ccccc21 | 35.1% | 63.3% (active) | 26% | 71.4% (active) | 57% (active) | 105% (active) | 77% (active) | 80.5% (active)
4 | O=C(CSc1nc2sc3c(c2c(=O)n1-c1ccccc1)CCCC3)NCc1ccco1 | 7.86% | -11.9% | 4.53% | -16.3% | 8.53% | 15.3% | 10.7% | 3.41%
5 | Cc1cc(C(C)(C)C)cc(C)c1C[n+]1ccc2ccccc2c1 | 41.4% | 59.3% (active) | 11.7% | 53.3% (active) | 30.7% (active) | 99.2% (active) | 69.1% (active) | 72.7% (active)
6 | Brc1ccc2c(c1)CN1CCCC1=N2 | 15.1% | 31.6% (active) | 9.34% | 28% (active) | 30.9% (active) | 42.2% (active) | 30.6% | 42.4% (active)
7 | Nc1nc2c(nnn2C2CC(O)C(CO)O2)c(=O)[nH]1 (centres undefined) | 78.7% (active) | 13.7% | 13.6% | 3.11% | 51.8% (active) | 53.9% (active) | 44.1% (active) | 9.15%
8 | CCC(NC(=O)Nc1nnc(C(F)(F)F)s1)(C(F)(F)F)C(F)(F)F | 60.7% (active) | 82% (active) | 50.1% (active) | 85.6% (active) | 79.3% (active) | 103% (active) | 90.6% (active) | 90.5% (active)
